For five compounds, composite z-score and z-score results are on record in PubChem BioAssay.

The nature of assay [1]: binders of probe aFSTL3 on microarray, primary screen, stem cell growth factor project, biochemical, small-molecule microarray, fluorescence 635/667 (AID 1064).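 Further: measures binding of the biotinylated anti-FSTL3 antibody to printed compounds.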 As to conditions: higher = more signal.
Assay [2] is described as follows: binders from COS7 lysate, DM2A8 probe, primary screen, torsin A project, cell lysate, small-molecule microarray, fluorescence 635/667 (AID 1065). As to conditions: higher = more signal, COS7 lysate expressing mutant human TOR1A.
Assay [3] can be described thus: binders of probe aFGF2 on microarray, primary screen, stem cell growth factor project, biochemical, small-molecule microarray, fluorescence 635/667 (AID 1067).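 Further: measures binding of biotinylated aFGF2 protein to printed compounds on slides; z-score merges feature fluorescence and signal-to-noise across triplicate slides.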 Conditions: higher = more signal.
Assay [4] can be described thus: binders of probe aFGF10 on microarray, primary screen, stem cell growth factor project, biochemical, small-molecule microarray, fluorescence 635/667 (AID 1071).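 Further: score merges 667 nm spot intensity and signal to noise from triplicate slides.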 As to conditions: higher = more signal.
For assay [5], the target named is Neurogenic locus notch homolog protein 2 (Homo sapiens) (UniProt Q04721). Kind of assay: Notch2 binders on small-molecule microarrays, primary screen, biochemical, small-molecule microarray, 635 nm fluorescence, stem cell growth factors (AID 1073). Conditions: Notch2 binding, higher = more signal.
Chain of Neurogenic locus notch homolog protein 2 (Homo sapiens) (Q04721 whole entry, looked up, canonical isoform): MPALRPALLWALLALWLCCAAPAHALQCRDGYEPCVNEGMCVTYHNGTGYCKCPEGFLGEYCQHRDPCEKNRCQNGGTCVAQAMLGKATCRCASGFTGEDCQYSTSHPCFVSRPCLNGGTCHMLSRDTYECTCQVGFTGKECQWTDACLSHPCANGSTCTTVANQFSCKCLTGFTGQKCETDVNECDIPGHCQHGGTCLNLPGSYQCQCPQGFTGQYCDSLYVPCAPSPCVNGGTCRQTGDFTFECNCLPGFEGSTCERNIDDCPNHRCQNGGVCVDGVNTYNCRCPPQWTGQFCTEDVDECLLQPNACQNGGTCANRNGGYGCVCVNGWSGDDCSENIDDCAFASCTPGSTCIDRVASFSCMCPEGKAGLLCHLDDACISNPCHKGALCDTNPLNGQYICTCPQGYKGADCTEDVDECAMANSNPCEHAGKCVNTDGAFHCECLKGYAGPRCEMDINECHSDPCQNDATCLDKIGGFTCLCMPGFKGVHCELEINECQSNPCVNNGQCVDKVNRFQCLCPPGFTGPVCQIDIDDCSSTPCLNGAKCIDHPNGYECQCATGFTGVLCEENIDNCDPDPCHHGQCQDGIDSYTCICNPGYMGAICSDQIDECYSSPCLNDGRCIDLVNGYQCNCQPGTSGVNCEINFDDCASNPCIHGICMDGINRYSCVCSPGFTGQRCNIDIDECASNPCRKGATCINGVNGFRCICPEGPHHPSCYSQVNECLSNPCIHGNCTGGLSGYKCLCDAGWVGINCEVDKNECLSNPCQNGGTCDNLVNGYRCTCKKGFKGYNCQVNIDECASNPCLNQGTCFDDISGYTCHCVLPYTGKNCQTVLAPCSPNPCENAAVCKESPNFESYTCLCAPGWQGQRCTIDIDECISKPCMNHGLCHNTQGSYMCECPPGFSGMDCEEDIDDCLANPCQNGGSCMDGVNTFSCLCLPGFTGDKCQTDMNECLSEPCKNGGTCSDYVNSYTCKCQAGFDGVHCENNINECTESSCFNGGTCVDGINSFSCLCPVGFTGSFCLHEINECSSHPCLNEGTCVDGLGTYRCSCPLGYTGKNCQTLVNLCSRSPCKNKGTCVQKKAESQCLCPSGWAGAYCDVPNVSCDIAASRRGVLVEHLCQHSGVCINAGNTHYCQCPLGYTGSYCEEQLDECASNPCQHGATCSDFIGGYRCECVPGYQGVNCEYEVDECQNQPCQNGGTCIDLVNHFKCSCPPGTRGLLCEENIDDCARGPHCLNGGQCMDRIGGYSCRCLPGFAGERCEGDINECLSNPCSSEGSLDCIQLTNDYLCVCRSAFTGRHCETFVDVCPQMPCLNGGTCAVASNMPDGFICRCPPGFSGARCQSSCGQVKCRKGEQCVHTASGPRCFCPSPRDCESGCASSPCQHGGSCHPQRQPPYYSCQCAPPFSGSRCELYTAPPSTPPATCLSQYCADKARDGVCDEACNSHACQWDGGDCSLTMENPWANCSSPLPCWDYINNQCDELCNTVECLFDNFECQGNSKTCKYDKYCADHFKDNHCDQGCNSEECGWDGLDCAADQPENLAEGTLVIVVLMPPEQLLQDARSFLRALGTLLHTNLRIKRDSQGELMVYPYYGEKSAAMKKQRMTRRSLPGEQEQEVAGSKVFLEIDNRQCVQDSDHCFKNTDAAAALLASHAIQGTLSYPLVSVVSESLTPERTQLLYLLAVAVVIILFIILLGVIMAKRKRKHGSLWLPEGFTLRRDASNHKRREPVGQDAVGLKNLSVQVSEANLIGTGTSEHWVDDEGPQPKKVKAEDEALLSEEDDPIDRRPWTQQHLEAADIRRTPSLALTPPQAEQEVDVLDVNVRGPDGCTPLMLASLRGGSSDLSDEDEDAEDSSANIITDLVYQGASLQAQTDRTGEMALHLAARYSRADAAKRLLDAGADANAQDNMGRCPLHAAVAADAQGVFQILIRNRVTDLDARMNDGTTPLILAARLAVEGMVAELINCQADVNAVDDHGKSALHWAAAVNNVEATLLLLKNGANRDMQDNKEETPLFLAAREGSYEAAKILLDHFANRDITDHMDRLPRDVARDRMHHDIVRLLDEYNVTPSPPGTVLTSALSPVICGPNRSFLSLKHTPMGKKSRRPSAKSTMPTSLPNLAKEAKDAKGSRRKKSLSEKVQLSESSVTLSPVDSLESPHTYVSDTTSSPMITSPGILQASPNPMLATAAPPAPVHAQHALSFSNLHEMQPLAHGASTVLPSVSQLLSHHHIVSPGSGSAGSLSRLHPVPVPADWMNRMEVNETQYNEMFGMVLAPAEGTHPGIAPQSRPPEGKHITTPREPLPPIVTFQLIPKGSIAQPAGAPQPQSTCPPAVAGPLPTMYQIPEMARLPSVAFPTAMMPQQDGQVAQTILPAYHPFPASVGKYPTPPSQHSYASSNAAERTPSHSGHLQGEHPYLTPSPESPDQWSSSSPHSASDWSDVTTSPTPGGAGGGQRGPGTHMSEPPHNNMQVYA
Assay [6] deals with Pro-neuregulin-1, membrane-bound isoform (Homo sapiens) (UniProt Q02297). Description: NRG1 binders on small-molecule microarrays, primary screen, psychiatric disease protein project, biochemical, small-molecule microarray, fluorescence 635/667 (AID 1075).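 Further: score combines 667 nm spot fluorescence with signal to noise.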 As to conditions: NRG1 binding, 635 nm fluorescence, higher = more signal.
Chain of Pro-neuregulin-1, membrane-bound isoform (Homo sapiens) (Q02297 whole entry, looked up, the tested form may be a part, canonical isoform): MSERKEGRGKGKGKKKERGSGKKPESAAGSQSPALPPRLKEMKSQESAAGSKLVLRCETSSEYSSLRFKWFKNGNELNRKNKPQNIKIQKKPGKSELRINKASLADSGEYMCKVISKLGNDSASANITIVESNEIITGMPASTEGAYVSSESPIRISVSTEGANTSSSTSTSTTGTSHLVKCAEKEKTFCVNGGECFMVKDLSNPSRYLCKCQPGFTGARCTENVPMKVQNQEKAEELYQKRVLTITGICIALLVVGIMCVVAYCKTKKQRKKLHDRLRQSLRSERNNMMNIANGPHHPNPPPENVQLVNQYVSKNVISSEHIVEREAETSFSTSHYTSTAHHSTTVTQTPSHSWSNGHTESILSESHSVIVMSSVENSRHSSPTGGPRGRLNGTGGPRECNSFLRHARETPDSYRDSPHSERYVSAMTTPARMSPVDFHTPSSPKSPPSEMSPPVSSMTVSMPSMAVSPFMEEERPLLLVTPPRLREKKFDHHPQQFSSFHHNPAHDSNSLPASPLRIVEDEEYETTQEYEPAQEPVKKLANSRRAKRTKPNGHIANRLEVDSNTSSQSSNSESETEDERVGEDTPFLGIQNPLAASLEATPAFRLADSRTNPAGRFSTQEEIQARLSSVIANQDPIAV
In assay [7] the test system is Neuregulin-1 EGF-like domain. Kind of assay: binders of neuregulin-1 EGF-like domain, primary screen, biochemical, small-molecule microarray, 635 nm fluorescence (AID 1081).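 Further: binding of the protein to compounds printed on small-molecule microarray slides.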 Conditions: small-molecule microarray binding, higher = more signal.
Assay [8] in a line: FRG1 promoter luciferase signal modulators, primary screen, FRG1 inhibition for FSHD, cell-based, C2C12 myotubes, firefly/Renilla luciferase, luminescence (AID 1084). As to conditions: higher = more signal, called active from +8 up or from −8 down.
Assay [9] in a line: binders of probe aFST on microarray, primary screen, stem cell growth factor project, biochemical, small-molecule microarray, fluorescence 635/667 (AID 1086).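 Further: score merges 667 nm fluorescence with signal-to-noise of each printed compound spot.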 As to conditions: higher = more signal.
Assay [10] in a line: binders of probe aHhip on microarray, primary screen, stem cell growth factor project, biochemical, small-molecule microarray, fluorescence 635/667 (AID 1087).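 Further: score merges spot fluorescence at 667nm with spot signal to noise ratio.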 As to conditions: higher = more signal.
For assay [11], the system named is PRMT1 (protein arginine N-methyltransferase 1). Description: PRMT1 binders on small-molecule microarrays, primary screen, biochemical, small-molecule microarray, 635 nm fluorescence (AID 1088).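 Further: binding of Prmt1 protein to compounds spotted on small-molecule microarray slides.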 Conditions: small-molecule microarray binding, higher = more signal.
The nature of assay [12]: yeast growth modulation, basal conditions, primary screen, YJM789 clinical isolate, OD600, 24 h (AID 1089).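 Further: growth of clinical yeast isolate S. cerevisiae YJM 789 seeded 1000 cells per well; test concentration not given here.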 As to conditions: S. cerevisiae YJM789 growth, higher = more signal, called active from +8 up or from −8 down.
A short description of assay [13]: fission yeast growth modulation, primary screen, strain 972, OD600, 24 h, no modulator (AID 1090).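 Further: basal condition with compound alone and no growth modifier present; test concentration not given here.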 As to conditions: S. pombe 972 growth, higher = more signal, called active from +8 up or from −8 down.
Assay [14] can be described thus: S. cerevisiae growth modulation with rapamycin, primary screen, strain BY4716, OD600, 96 h (AID 1091). Further: test concentration not given here. Conditions: higher = more signal, called active from +8 up or from −8 down.
Assay [15] deals with Torsin-1A-interacting protein 2 (Homo sapiens) (UniProt Q8NFQ8). Kind of assay: LULL1 binders on small-molecule microarray, primary screen, cell lysate, human LULL1 lysate, 635/667 nm fluorescence (AID 1092).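 Further: score merges per-feature 667 nm fluorescence with signal-to-noise.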 As to conditions: hLULL1 lysate binding, 635 nm fluorescence, higher = more signal.
Chain of Torsin-1A-interacting protein 2 (Homo sapiens) (Q8NFQ8 whole entry, looked up): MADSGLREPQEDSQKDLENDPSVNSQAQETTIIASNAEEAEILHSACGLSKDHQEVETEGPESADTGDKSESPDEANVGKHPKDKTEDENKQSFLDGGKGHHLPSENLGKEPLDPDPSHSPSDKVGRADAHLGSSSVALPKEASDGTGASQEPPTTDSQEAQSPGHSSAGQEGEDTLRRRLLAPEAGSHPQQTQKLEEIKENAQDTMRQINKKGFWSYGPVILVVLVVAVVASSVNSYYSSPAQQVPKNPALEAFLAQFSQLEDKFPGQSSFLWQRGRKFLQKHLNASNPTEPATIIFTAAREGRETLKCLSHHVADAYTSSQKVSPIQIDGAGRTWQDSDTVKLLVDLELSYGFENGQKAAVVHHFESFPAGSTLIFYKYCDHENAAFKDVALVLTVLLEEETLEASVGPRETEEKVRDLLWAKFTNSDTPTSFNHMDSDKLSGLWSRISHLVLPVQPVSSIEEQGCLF
Assay [16] can be described thus: E. coli growth modulation, two-sided OD650, primary screen, E. coli filamentation project, strain DRC41, 24 h (AID 1093).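 Further: MC1000 strain lacking acrAB efflux and sulA so SOS filamentation is blocked; test concentration not given here.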 As to conditions: OD650, 24 h, higher = more signal, called active from +8 up or from −8 down.
The nature of assay [17]: small-molecule microarray binders of probe aLefty2, primary screen, biochemical, biotinylated probe, 635/667 nm fluorescence (AID 1094).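 Further: score merges spot fluorescence near 667 nm with spot signal-to-noise ratio.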 As to conditions: higher = more signal.
The test system of assay [18] is Noggin (protein binding on small-molecule microarray). Description: Noggin binders on small-molecule microarray, primary screen, biochemical, 635/667 nm fluorescence (AID 1095).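 Further: score merges 667 nm feature fluorescence with signal to noise over triplicate slides.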 As to conditions: 635 nm fluorescence, higher = more signal.
Assay [19] has as its target Neurogenic locus notch homolog protein 3 (Homo sapiens) (UniProt Q9UM47). Kind of assay: NOTCH3 binders on small-molecule microarray, primary screen, biochemical, 635/667 nm fluorescence (AID 1096). Conditions: NOTCH3 binding, 635 nm fluorescence, higher = more signal.
A short description of assay [20]: small-molecule microarray binders of probe aEGFR, primary screen, biochemical, biotinylated probe, 635/667 nm fluorescence (AID 1097).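 Further: probe is a biotinylated anti-EGFR antibody binding compounds printed on slides; score combines fluorescence near 667 nm and signal to noise of each spot.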 As to conditions: higher = more signal.

SMILES strings stand for the structures. Activity calls are given as the source filed them.

With `COC(=O)C(CC#Cc1ccc2c(c1)[C@]1(C(=O)N2)[C@H](c2ccccc2OCCO)N2[C@H](c3ccccc3)[C@H](c3ccccc3)OC(=O)[C@H]2[C@@H]1C(=O)Nc1nc2ccccc2s1)C(=O)OC`, the composite z-score in assay [1] was -0.214; in [2] it was 0.675; in assay [3], 0.0563; in assay [4] it was 0.605; in [5], 1.05; in [6], 1.47. For the same compound, the composite z-score in assay [7] is 1.26; in [9], 0.446; in assay [10] it was 0.0329; in [11], 1.52; in assay [15] it was 2.93; in assay [17] it was -0.0699. The composite z-score in [18] was 1.24; in assay [19], 1.15; in assay [20], -0.0688. The z-score in [8] is 1.94 (inactive); in [12], 2.11 (inactive); in assay [13], 1.03 (inactive); in assay [14], 1.36 (inactive); in [16], -0.724 (inactive).
For `COC(=O)[C@@]1(Cc2ccc(OC)cc2)[C@H]2c3cc(C(=O)N4CCCC4)n(CCc4ccc(O)c(OC)c4)c3C[C@H]2CN1C(=O)c1ccccc1`, the composite z-score in [1] was 0.411; in [2], -0.336; in assay [3], 0.0331; in assay [4], 0.252; in assay [5] it was 1.56; in [6], 1.2. Also, the composite z-score is 0.803 in [7]; 0.603 in assay [9]; 0.167 in [10]; -1.53 in [11]; 2.6 in assay [15]; 0.128 in assay [17]. The values for the composite z-score in assay [18], in assay [19] and in [20] were -0.879, -0.56 and 0.0055, respectively. The z-score is -0.454 (inactive) in [8]; 0.525 (inactive) in [12]; 0.452 (inactive) in assay [13]; 0.0019 (inactive) in [14]; -1.13 (inactive) in [16].
Take `C[N+](C)(C)CCCCCCNC(=O)[C@@H]1C[C@@H]2C(=O)NCC(=O)N2[C@@H]1c1cccc(OCCO)c1`: the composite z-score is -0.419 in assay [1]; 0.488 in [2]; -0.125 in assay [3]; -0.114 in [4]; 0.033 in [5]; 0.021 in [6]. Also, the composite z-score in [7] was 1.22; in assay [9], -0.0422; in assay [10], -0.34; in assay [11] it was 1.55; in [15], 2.23; in assay [17], -0.207. Also, the composite z-score in assay [18] is 1.49; in assay [19] it was 1.1; in [20] it was -0.0531. The z-score is 4.06 (inactive) in [8]; -0.947 (inactive) in [12]; 0.0641 (inactive) in assay [13]; -0.683 (inactive) in [14]; 1.3 (inactive) in assay [16].
For `[N-]=[N+]=NCc1ccccc1C[C@@]1(C(=O)NCCN2CCOCC2)N=C(c2ccc(OCCCO)cc2)O[C@@H]1c1ccccc1CN=[N+]=[N-]`, the composite z-score in [1] was -0.166; in assay [2] it was 0.69; in [3] it was 0.105; in assay [4], 0.924; in assay [5] it was 1.26; in [6], 1.27. In addition, the composite z-score in assay [7] came out at 1.21; in [9], 1.59; in [10], 0.0053; in assay [11] it was 1.56; in assay [15] it was 2.84; in assay [17], 0.146. Also, the composite z-score was 1.11 in assay [18], 1.08 in assay [19] and 0.177 in assay [20]. For the same compound, the z-score in assay [8] is -2.25 (inactive); in [12] it was -0.0759 (inactive); in assay [13] it was -0.67 (inactive); in [14], 2.01 (inactive); in assay [16] it was 1.24 (inactive).
On to `C=CCC(OC(C)=O)[C@@H]1[C@@H](N(Cc2cc3ccccc3o2)C(=O)Cc2ccc(OC)cc2)c2cc(OCCCO)ccc2N1C(=O)c1ccc(-c2ccccc2)cc1` (stereo not given in full), for which the composite z-score was 0.378 in assay [1]; 0.459 in assay [2]; -0.0601 in [3]; -0.204 in [4]; -0.4 in assay [5]; -0.294 in assay [6]. Besides, the composite z-score in [7] is -0.529; in assay [9], 0.182; in assay [10] it was 0.251; in [11], -0.427; in [15] it was 0.238; in assay [17], 0.0689. In addition, the results for the composite z-score in assay [18], in assay [19] and in [20] were -0.624, -1.09 and -0.127, respectively. Further, the z-score was -0.199 (inactive) in [8]; 0.0801 (inactive) in [12]; -0.709 (inactive) in assay [13]; 0.714 (inactive) in assay [14]; 1.53 (inactive) in assay [16].
